KKLEB cytotox – cytotoxicity in KKLEB CF airway cells, primary screen, cytotoxicity control for CF NF-kB inhibitor project, cell-based, uHTS, fluorescence assay plates; KKLEB CF airway cells viability, ATPlite luminescence, overnight; hits give low values; cells stimulated with P. aeruginosa culture filtrate; activity change (cytotoxicity), % at 5 µM; 360,000 compounds, 0.36% hits; AID 602141, 2011;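 active = corrected activity change at or below -50% at 5 µM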
CF NFkB inh – inhibitors of PAF-induced NF-kB signaling, primary screen, cell-based, GFP fluorescence, uHTS | KKLEB NF-kB-GFP reporter, GFP fluorescence overnight | inhibition, % at 5 µM | 360,000 compounds, 0.86% hits | AID 588850, 2011;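 active = at least 50% inhibition at 5 µM, scaled per plate between neutral and stimulator controls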;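 also: PAF is a Pseudomonas aeruginosa culture filtrate used as stimulus; plate controls were PAF-stimulated DMSO wells for no effect and unstimulated DMSO wells for full effect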
HIF-2a block – HIF-2a reporter inhibitors, primary screen, luminescence, 786-0 RCC cells; 360,000 compounds, 0.72% hits; inhibition, % at 18.8 µM; 786-0 RCC cells HIF-2a reporter, luciferase luminescence, overnight;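 active = inhibition of the luminescence signal of 40% or more relative to plate controls, in a single-dose primary screen at 18.75 µM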
PPC-1+TRAIL kill – compounds killing PPC-1 cancer cells with TRAIL present, primary screen, TRAIL potentiator project, ATPLite luminescence, uHTS; cell killing (% activity), % at 4 µM or 5 µM; AID 1443, 2008; 220,000 compounds, 0.41% hits; PPC-1 cells + TRAIL, ATPLite viability luminescence;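 active = cell killing above 50% in the first pass at 4 µM, then a duplicate retest at 5 µM averaging 50% or more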;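 also: plate controls were cells with TRAIL plus DMSO for no effect and medium-only wells lacking cells for full effect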
C8 TRAIL sens – viability loss with TRAIL in NB7+C8 cells, primary screen, TRAIL sensitizer project, cell-based, ATPlite luminescence; AID 624354, 2012; inhibition (viability loss, TRAIL sensitization), % at 10 µM; 360,000 compounds, 1% hits;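 active = compounds causing at least 50% loss of cell viability in the single-dose screen, relative to plate controls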
Peg3 prom inh – Peg3 promoter-driven luciferase inhibitors, primary screen, cell-based, HeLa, luciferase luminescence; HeLa PEG-Prom luciferase reporter, overnight; inhibition, % at 20 µM; 360,000 compounds, 1.7% hits; AID 588405, 2011;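 active = inhibition of at least 50% at 20 µM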
Starred values were filed as active, the others as inactive; . = no result given. This is a sample that favours compounds with a hit; in the whole collection about 3.1% have one here.

SMILES	KKLEB cytotox	CF NFkB inh	HIF-2a block	PPC-1+TRAIL kill	C8 TRAIL sens	Peg3 prom inh
O=C1/C(=C/c2cccnc2)SC(=S)N1N1CCOCC1	9.4	-6.1	7.5	1.3	7.5	-3.8
CCCCOc1ccc(-c2nc(-c3cccnc3)no2)cc1	1.5	4.8	-228.2	31.4	16.6	-241.5
CCCC(O)(c1ccc(Cl)cc1)C(CN1CCOCC1)c1ccccc1 (stereo not drawn)	1.8	-1.4	2.4	20.0	3.9	57.3*
Cc1nnc(Sc2cc(NCCO)c([N+](=O)[O-])c3nonc23)s1	20.4	-10.5	25.2	1.7	18.0	31.1
Clc1cccc(Cl)c1C[n+]1ccc2ccccc2c1	-29.6	15.3	12.3	.	5.2	3.4
CCCCOC(=O)C1=C(C)N(C)C(=O)NC1c1cc2c(cc1Br)OCO2 (stereo not drawn)	-7.1	6.7	21.9	.	5.0	9.1
Cc1ccc(-c2cc(-c3ccccc3)no2)c(O)c1	-34.6	-6.3	-68.1	50.0	78.3*	-101.0
Cc1ccccc1/C=C1\CCCc2ccccc2C1=O	-18.3	-8.0	-274.6	30.3	24.4	-278.1
CN(C)CCNC(=O)c1cccc(-c2cnc3c(NC=O)cc(/C=C/c4ccccc4)cn23)c1	-1.2	-10.8	-43.9	.	45.8	97.5*
CCN1CCN(c2cc(-c3ccccc3)nc3cc(-c4cccc(F)c4)nn23)CC1	-6.1	17.8	-68.3	11.1	9.7	11.3
c1csc(-c2nc(NCC3CCCO3)c3ccccc3n2)c1 (stereo not drawn)	1.2	-12.4	3.3	.	-5.4	25.6
COc1ccc(OC)c2c1C(=O)c1ccccc1C2=O	.	.	.	-3.1	.	.
Clc1ccc(C2Nc3cccc4cccc(c34)N2)c(Cl)c1	-8.7	-5.7	-8.8	.	4.6	10.7
C1CCCCCC(NCCN2CCNCC2)CCCCC1	-10.6	14.8	-1.5	11.1	9.8	100.9*
COc1ccc(-c2n[nH]c(C)c2-c2ccc(Cl)cc2)c(O)c1	-5.3	-14.4	27.3	23.1	-2.7	62.1*
COc1ccc(/C=N/NC(=O)c2cc(OC)c(OC)c(OC)c2)cc1CN1CCc2cc(OC)c(OC)cc2C1C (stereo not drawn)	-18.0	-4.0	-2.7	8.9	20.9	0.2
CCC(=O)NCc1cc(-c2nn(C)c(=O)c3ccccc23)ccc1C	-5.0	-20.4	5.9	-16.6	14.4	6.9
O=S(=O)(c1ccc(F)cc1)N1CCC2(CC1)OCCN2S(=O)(=O)c1cccs1	10.9	-2.2	6.9	.	-10.2	7.7
COC(=O)c1ccc(-c2ccc(/C=N/N3C(=O)C4C5C=CC(C6CC56)C4C3=O)o2)cc1 (stereo not drawn)	2.2	0.8	-107.9	54.7*	11.2	-42.3
O=C(NCC1CCCO1)c1ccc2c3n(nc2c1)-c1ccccc1CO3 (stereo not drawn)	-18.8	-7.6	-251.9	42.1	51.0*	-263.7
CCOC(=O)[C@@H]1[C@H]2COc3cc(OC)ccc3[C@@H]2N2C(=O)N(c3ccccc3)C(=O)[C@@]12C	11.0	-6.7	15.2	.	6.4	0.4
CCc1cc(C(=O)c2ccc(C)cc2)c(NC(=O)CCl)s1	-15.0	30.2	-55.3	-17.5	-3.4	24.2
CCC(c1nc2ccccc2[nH]1)n1c(=O)c(-c2ccccc2)nc2ccccc21 (stereo not drawn)	.	.	4.6	.	-16.2	.
COc1cnn(-c2ccc(F)cc2)c(=O)c1Br	-0.1	-1.5	-12.6	18.4	0.6	6.8
Cc1ccc2nc(N(CCN(C)C)C(=O)C3CCN(S(=O)(=O)c4cccs4)CC3)sc2c1	-4.2	4.2	-113.7	.	-15.7	-73.4
SMILES	KKLEB cytotox	CF NFkB inh	HIF-2a block	PPC-1+TRAIL kill	C8 TRAIL sens	Peg3 prom inh
O=C(Nc1ccc(OC(F)F)cc1)Nc1cccc(C(F)(F)F)c1	-52.3*	63.1*	-19.2	17.3	59.6*	-0.5
COC(=O)[C@@]12CCCN1[C@H](c1ccc(-c3cccc(Cl)c3)cc1)[C@H]1C(=O)N(C)C(=O)[C@H]12	8.3	2.0	2.9	.	5.2	0.7
COc1cccc(CN2CCC2(C)C(=O)Nc2ccc3c(c2)OCO3)c1F (stereo not drawn)	-14.4	18.9	-22.8	.	7.5	-10.4
C=C[C@]1(C)C=C2C(=O)[C@@]3(O)OC(=O)[C@@]4(CCCC(C)(C)[C@H]34)[C@@]2(O)CC1	-98.6*	88.0*	96.8*	.	-4.8	98.7*
COc1ccc(Oc2c(Cl)cnn(-c3ccc(C)cc3)c2=O)cc1	0.0	-4.2	-5.5	15.8	60.8*	7.4
CC(C)CC(NC(=O)c1ccc(Cl)cc1)C(=O)OCC(=O)c1ccc2c(c1)NC(=O)CO2 (stereo not drawn)	-6.2	2.5	25.5	-5.7	73.0*	83.6*
COc1ccc(S(=O)(=O)NC(=O)C2(C)CCN2C(=O)Cc2cc(C)cc(C)c2)cc1OC (stereo not drawn)	0.1	-5.0	14.2	.	-9.7	2.9
COC(=O)C1=C(C)N(Cc2ccccc2)C(=NCc2ccc(OC)cc2)N[C@H]1c1ccccc1	-1.7	-14.1	5.6	.	9.3	69.0*
O=C(Nc1ccncc1)Nc1cccc(C(F)(F)F)c1	-12.6	39.2	-12.5	.	1.3	20.6
O=C(O)c1cc(-c2c[nH]c3ccccc23)nc2cc3ccccc3cc12	8.7	-3.5	-207.9	22.0	51.7*	-186.7
O=C(CN1CCN(S(=O)(=O)c2ccccc2C(F)(F)F)CC1)NCc1cccs1	-10.0	7.3	17.9	.	-17.0	17.0
COc1cc(/C=C2/C(=O)ON=C2c2ccccc2)ccc1O	5.5	-19.3	53.2*	-43.6	11.6	44.3
O=C1C(Cl)=C(NCc2cccnc2)C(=O)c2ccccc21	-6.4	37.4	13.7	.	80.0*	1.8
Cc1cc(C)c2nc(NCCCNC(=S)NCCCN(C)C)c(C#N)cc2c1	-3.0	1.4	9.2	21.3	-0.7	90.9*
CCCOCc1ccc(O)c2ncccc12	-11.9	19.1	0.8	0.5	26.3	42.4
COc1ccc(-c2coc3cc(O[C@@H]4O[C@H](CO)[C@@H](O)[C@H](O)[C@H]4O)ccc3c2=O)cc1	5.5	-3.6	-232.8	.	24.4	-353.9
COc1cccc(-c2nc(C(=O)NCC3CCCO3)cc3c2[nH]c2ccccc23)c1 (stereo not drawn)	3.7	-43.8	-9.8	.	21.4	55.7*
COc1ccc(-c2cc3c(=O)n(CC(=O)N4CCN(C)CC4)ncn3n2)cc1	7.0	-17.5	-144.8	.	58.8*	-135.8
COc1ccc(C(=O)Nc2ccccc2C(=O)N/N=C/c2ccco2)cc1	-47.2	1.5	-127.1	49.7	84.0*	-110.8
COc1ccc(CN(C)C(=O)c2cccc(NC(=O)CC3SC(N4CCCCC4)=NC3=O)c2)c(OC)c1 (stereo not drawn)	8.4	7.2	-5.5	.	37.9	54.2*
O=C(COc1ccc(/C=N/NC(=O)c2cc3ccccc3o2)cc1Cl)Nc1ccccc1	-92.7*	89.8*	-75.4	24.7	92.6*	107.7*

Assay outcomes deposited in PubChem BioAssay by Sanford-Burnham Center for Chemical Genomics.
